We go through 9 molecules from PubChem BioAssay (EPA / NIEHS).

Calls of active or inactive are those of the source. How the source made its calls: active means hit-call score of the fitted dose curve at least 0.9, where 1 is the maximum; inactive means score below 0.9.

Read-out in experiment [1]: Macrophage colony-stimulating factor (MCSF), CSF1 (gene 1435)
The experiment is described as follows: BSK_LPS_MCSF: BioMAP Diversity Plus: LPS Assay for Macrophage colony-stimulating factor (MCSF) Biomarker Activity (AID 2283083). To be noted: primary human HUVEC with PBMC; actives raise or lower the signal. In short, it runs like this: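 HUVEC + PBMC co-culture (human primary), 24 h post-dose; M-CSF by ELISA; gain/loss of signal fitted bidirectionally vs DMSO baseline.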

Read-out in experiment [2]: Tissue Factor, F3 (gene 2152)
Kind of experiment: BSK_LPS_TissueFactor: BioMAP Diversity Plus: LPS Assay for Tissue Factor Biomarker Activity (AID 2283084). To be noted: primary human HUVEC with PBMC; actives raise or lower the signal. In short, it runs like this: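 HUVEC/PBMC co-culture, LPS-activated; CD142 ELISA read 24 h post-dose; bidirectional curve fit vs DMSO negative control.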

Read-out in experiment [3]: Tumor necrosis factor (Homo sapiens) (UniProt P01375)
Kind of experiment: BSK_LPS_TNFa: BioMAP Diversity Plus: LPS Assay for Tumour Necrosis Factor alpha (TNFa) Biomarker Activity (AID 2283085).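 On AC50: TNFa protein level quantified by ELISA in the co-culture.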 To be noted: primary human HUVEC with PBMC; actives raise or lower the signal. The method in brief:
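TNFa was quantified by ELISA in LPS-activated co-cultures of human endothelial cells and PBMC, 24 h post-dosing. Both increases and decreases versus DMSO were fitted.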

Read-out in experiment [4]: Vascular cell adhesion molecule 1 (VCAM1), VCAM1 (gene 7412)
The experiment is described as follows: BSK_LPS_VCAM1: BioMAP Diversity Plus: LPS Assay for Vascular cell adhesion molecule 1 (VCAM1) Biomarker Activity (AID 2283086). To be noted: primary human HUVEC with PBMC; actives raise or lower the signal. The method in brief: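 VCAM-1 quantified by ELISA in an LPS-activated co-culture of human endothelial cells and peripheral blood mononuclear cells, read 24 h post-treatment. Fitted in both directions versus DMSO; parallel SRB staining flags overt cytotoxicity.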

Read-out in another experiment: CD38, CD38 (gene 952)
The experiment is described as follows: BSK_SAg_CD38: BioMAP Diversity Plus: SAg Assay for CD38 Biomarker Activity (AID 2283087). To be noted: primary human HUVEC with PBMC; actives raise or lower the signal. The method in brief:
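CD38 quantified by ELISA (fluorescence) in a superantigen-activated endothelial cell–PBMC co-culture at 24 h post-dose. Activity fitted in both directions relative to DMSO; parallel SRB and Alamar Blue cytotoxicity read-outs.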

Read-out in the next experiment: CD40, CD40 (gene 958)
The experiment is described as follows: BSK_SAg_CD40: BioMAP Diversity Plus: SAg Assay for CD40 Biomarker Activity (AID 2283088). To be noted: primary human HUVEC with PBMC; actives raise or lower the signal. The method in brief: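 HUVEC/PBMC co-culture, 24 h post-dose; CD40 by ELISA, fluorescence intensity; bidirectional fit vs DMSO negative control.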

Read-out in a further experiment: CD69, CD69 (gene 969)
The experiment is described as follows: BSK_SAg_CD69: BioMAP Diversity Plus: SAg Assay for CD69 Biomarker Activity (AID 2283089). To be noted: primary human HUVEC with PBMC; actives raise or lower the signal. The method in brief: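 Endothelial/PBMC co-culture; chemical added; 24 h incubation; CD69 ELISA with fluorescence detection; bidirectional fit vs DMSO.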

Read-out in experiment [5]: Monocyte Chemoattractant Protein-1 (MCP1), CCL2 (gene 6347)
The experiment is described as follows: BSK_SAg_MCP1: BioMAP Diversity Plus: SAg Assay for Monocyte Chemoattractant Protein-1 (MCP1) Biomarker Activity (AID 2283090). To be noted: primary human HUVEC with PBMC; actives raise or lower the signal. In short, it runs like this: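 Values derive from bidirectional fitting of ELISA-measured MCP1 against DMSO controls. Readings were taken 24 h after dosing human vascular endothelial cells co-cultured with peripheral blood mononuclear cells under superantigen stimulation.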

Read-out in experiment [6]: E-selectin (Homo sapiens) (UniProt P16581)
Kind of experiment: BSK_SAg_Eselectin: BioMAP Diversity Plus: SAg Assay for Eselectin Biomarker Activity (AID 2283091). To be noted: primary human HUVEC with PBMC; actives raise or lower the signal. In short, it runs like this:
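E-selectin ELISA readout at 24 h post-dosing in human umbilical vein endothelial cell/PBMC co-culture; gain or loss of signal fitted relative to DMSO baseline.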

Read-out in experiment [7]: Monokine induced gamma interferon (MIG), CXCL9 (gene 4283)
Kind of experiment: BSK_SAg_MIG: BioMAP Diversity Plus: SAg Assay for Monokine induced gamma interferon (MIG) Biomarker Activity (AID 2283092). To be noted: primary human HUVEC with PBMC; actives raise or lower the signal. In short, it runs like this:
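Measures CXCL9 protein by ELISA in a human vascular primary-cell co-culture (umbilical vein endothelium with PBMC) 24 h after chemical addition. Activity is scored up or down from the DMSO control.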

Experiment [8] is described as follows: BSK_SAg_PBMCCytotoxicity: PBMC Cytotoxicity Assessment in the BioMAP Diversity Plus: SAg Assay (AID 2283093).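 Further: fitted both ways against DMSO so a hit may be loss or gain of signal.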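 On AC50: PBMC superantigen activated with SEB plus TSST-1 one hour after compound addition.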 To be noted: primary human HUVEC with PBMC. In short, it runs like this: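 PBMC viability by Alamar Blue reduction, fluorescence read at 546/580 nm after 6 h dye exposure. Cells were dosed 1 h before SEB plus TSST-1 activation (20 ng/mL final each), then held 90 h; endothelial/PBMC human co-culture.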

Read-out in experiment [9]: Interleukin-8 (IL8), CXCL8 (gene 3576)
Kind of experiment: BSK_SAg_IL8: BioMAP Diversity Plus: SAg Assay for Interleukin-8 (IL8) Biomarker Activity (AID 2283094). To be noted: primary human HUVEC with PBMC; actives raise or lower the signal. The method in brief:
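ELISA readout of IL-8 from a superantigen-activated endothelial/PBMC primary human co-culture, taken 24 h post-dosing and fitted in both directions against DMSO; parallel SRB total-protein staining flags overt cytotoxicity.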

Experiment [10] in a line: BSK_SAg_SRB: Viability Assessment in the BioMAP Diversity Plus: SAg Assay (AID 2283096).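 Further: cells read one day after compound addition; hits may be either gain or loss of signal compared with DMSO.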 To be noted: primary human HUVEC with PBMC. The method in brief:
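Compounds were added to a human vascular co-culture of umbilical vein endothelium and PBMC. After 24 h, parallel cultures were fixed with 10% TCA, stained with 0.1% sulforhodamine B and read at 560 nm. Gain or loss of signal was fitted relative to DMSO.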

Experiment [11] can be described thus: BSK_SAg_Proliferation: Cell Proliferation Assessment in the BioMAP Diversity Plus: SAg Assay (AID 2283095).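 Further: relative cell number as total protein by SRB absorbance in sub-confluent culture.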 To be noted: primary human HUVEC with PBMC. In short, it runs like this: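 Relative cell number in the endothelial cell/PBMC co-culture was quantified at 96 h by SRB staining (0.1% SRB, 10% TCA fixation, read at 560 nm). Curves were fitted in both directions relative to DMSO baseline.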

E-selectin (Homo sapiens), sequence (P16581 whole entry, looked up): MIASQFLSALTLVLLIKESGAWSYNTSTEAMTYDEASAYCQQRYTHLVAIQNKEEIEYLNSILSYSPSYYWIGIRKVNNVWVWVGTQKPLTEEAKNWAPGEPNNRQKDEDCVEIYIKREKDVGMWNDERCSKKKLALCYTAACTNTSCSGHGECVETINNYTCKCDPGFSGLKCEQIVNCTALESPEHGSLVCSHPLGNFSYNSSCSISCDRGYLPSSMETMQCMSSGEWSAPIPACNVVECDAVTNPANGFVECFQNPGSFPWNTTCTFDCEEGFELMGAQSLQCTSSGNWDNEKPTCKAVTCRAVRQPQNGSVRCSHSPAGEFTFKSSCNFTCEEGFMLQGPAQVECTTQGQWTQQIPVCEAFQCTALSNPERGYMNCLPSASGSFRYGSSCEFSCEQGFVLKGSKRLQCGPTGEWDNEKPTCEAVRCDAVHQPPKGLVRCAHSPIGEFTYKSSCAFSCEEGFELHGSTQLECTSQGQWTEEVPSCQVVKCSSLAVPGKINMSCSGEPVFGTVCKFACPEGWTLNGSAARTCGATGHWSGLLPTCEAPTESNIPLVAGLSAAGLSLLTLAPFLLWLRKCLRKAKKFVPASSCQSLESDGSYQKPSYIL
Tumor necrosis factor (Homo sapiens), sequence (P01375 whole entry, looked up): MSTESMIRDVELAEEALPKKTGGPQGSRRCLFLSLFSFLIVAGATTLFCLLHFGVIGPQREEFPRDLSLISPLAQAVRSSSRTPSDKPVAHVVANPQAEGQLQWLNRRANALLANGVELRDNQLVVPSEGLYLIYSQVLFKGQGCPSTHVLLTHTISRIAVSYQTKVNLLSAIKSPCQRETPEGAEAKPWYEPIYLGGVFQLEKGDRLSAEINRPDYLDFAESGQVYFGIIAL

In the case of `FC(F)C(F)(F)COCC1CO1` (stereo unspecified), the outcome in experiment [1] is “inactive”; in experiment [2], “inactive”; in [3] it was “inactive”; in [4] it was “inactive”; with CD38, CD38 (gene 952), “inactive”; in the experiment with CD40, CD40 (gene 958) it was “inactive”. For the same molecule, the outcome with CD69, CD69 (gene 969) is “inactive”; in experiment [5] it was “inactive”; in [6], “inactive”; in experiment [7], “inactive”; in [8] it was “inactive”; in [9] it was “inactive”. Besides, the outcome in [10] was inactive.

`CCc1ccc(O)c(C(C)(C)C)c1`: the outcome in experiment [1] was “inactive”; in [2], “inactive”; with CD69, CD69 (gene 969), “inactive”; in experiment [7], “inactive”; in experiment [9] it was “inactive”. Besides, the AC50 in experiment [3] is 36.6 µM (active); in experiment [4] it was 30.5 µM (active); in the experiment with CD38, CD38 (gene 952), 26.7 µM (active); with CD40, CD40 (gene 958), 36 µM (active); in [5], 20 µM (active); in experiment [6], 29.6 µM (active). Also, the values for the half-maximal activity concentration (AC50) in experiment [8] and in experiment [10] were 34.7 µM (active) and 35.8 µM (active), respectively.

On to `CCCCOC(=O)c1ccccc1`, for which the outcome in experiment [1] is “inactive”; in experiment [2] it was “inactive”; in [3], “inactive”; in experiment [4] it was “inactive”; with CD38, CD38 (gene 952), “inactive”; in the experiment with CD40, CD40 (gene 958) it was “inactive”. For the same molecule, the outcome in the experiment with CD69, CD69 (gene 969) was “inactive”; in [5] it was “inactive”; in experiment [6], “inactive”; in [7] it was “inactive”; in [8], “inactive”; in experiment [9], “inactive”. The result in [11] and in [10] was inactive.

Take `OCc1ccccc1`: the outcome was “inactive” in experiment [1]; “inactive” in experiment [2]; “inactive” in experiment [3]; “inactive” in [4]; “inactive” with CD38, CD38 (gene 952); “inactive” in the experiment with CD40, CD40 (gene 958). In addition, the outcome with CD69, CD69 (gene 969) is “inactive”; in experiment [5], “inactive”; in experiment [6], “inactive”; in [7] it was “inactive”; in experiment [8], “inactive”; in experiment [9], “inactive”. Moreover, in [10], the result was inactive.

Regarding `C=CN1CCCC1=O`, the outcome is “inactive” in experiment [1]; “inactive” in [2]; “inactive” in experiment [3]; “inactive” in experiment [4]; “inactive” with CD38, CD38 (gene 952); “inactive” with CD40, CD40 (gene 958). The outcome was “inactive” in the experiment with CD69, CD69 (gene 969); “inactive” in experiment [5]; “inactive” in experiment [6]; “inactive” in experiment [7]; “inactive” in experiment [8]; “inactive” in [9]. Further, in [10], the outcome was inactive.

On to `OC[C@H]1O[C@@](CO)(O[C@H]2O[C@H](CO)[C@@H](O)[C@H](O)[C@H]2O)[C@@H](O)[C@@H]1O`, for which the outcome was “inactive” in [1]; “inactive” in experiment [2]; “inactive” in experiment [3]; “inactive” in [4]; “inactive” with CD38, CD38 (gene 952); “inactive” with CD40, CD40 (gene 958). In addition, the outcome with CD69, CD69 (gene 969) is “inactive”; in [5] it was “inactive”; in [6], “inactive”; in [7], “inactive”; in experiment [8], “inactive”; in experiment [9], “inactive”. Also, the outcome in experiment [10] was inactive.

For the molecule `CC1(C)C(=O)N(Cl)C(=O)N1Cl`, the outcome is “inactive” in experiment [1]; “inactive” in [2]; “inactive” in experiment [3]; “inactive” in [4]; “inactive” with CD38, CD38 (gene 952); “inactive” with CD40, CD40 (gene 958). Moreover, the outcome with CD69, CD69 (gene 969) is “inactive”; in experiment [5], “inactive”; in experiment [6], “inactive”; in experiment [7], “inactive”; in experiment [8], “inactive”; in experiment [9], “inactive”. The outcome in experiment [11] and in [10] was inactive.

Take `FC(F)=C(F)C(F)(F)C(F)(F)C(F)(F)C(F)(F)C(F)(F)C(F)(F)F`: the outcome is “inactive” in experiment [1]; “inactive” in experiment [2]; “inactive” in experiment [3]; “inactive” in experiment [4]; “inactive” with CD38, CD38 (gene 952); “inactive” in the experiment with CD40, CD40 (gene 958). For the same molecule, the outcome with CD69, CD69 (gene 969) was “inactive”; in [5], “inactive”; in [6], “inactive”; in [7], “inactive”; in [8], “inactive”; in experiment [9], “inactive”. Besides, the result in [11] and in [10] was inactive.

With `O=S1(=O)CCCO1`, the outcome in experiment [1] is “inactive”; in [2] it was “inactive”; in [3], “inactive”; in [4], “inactive”; in the experiment with CD38, CD38 (gene 952), “inactive”; in the experiment with CD40, CD40 (gene 958) it was “inactive”. Moreover, the outcome is “inactive” with CD69, CD69 (gene 969); “inactive” in [5]; “inactive” in experiment [6]; “inactive” in experiment [7]; “inactive” in experiment [8]; “inactive” in experiment [9]. Further, the outcome in experiment [11] and in experiment [10] was inactive.
